Data taken from PubChem BioAssay AID1345083 (National Center for Advancing Translational Sciences (NCATS), 2018).
Hit rate of the full screen: of about 94,000 compounds, about 6,200 (6.6%) were called active. Inconclusive results (about 31%) are left out. Only a selection was taken, and actives are over-represented in it overall. Values without a mark were called inactive. Calls come from the whole dose curve; as a rule, active = well fitted inhibition curve with a large enough effect; inconclusive = small, poorly fitted or top-dose-only effect; inactive = flat fitted curve, though single readings scatter.

assay: Cytotoxic Profiling in HEK 293 Cell Line of Diverse Libraries Using Quantitative High-Throughput Screening; settings: HEK 293 viability, ATP luminescence (CellTiter-Glo), 48-72 h; series mostly up to 115 µM; activity change, negative = cytotoxicity: at the top concentration; note: nearly all actives have a fitted effect of over 60% in size
Method in brief: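 qHTS cytotoxicity; HEK 293, 250 cells/well; compound pinned; 48 or 72 hr, 37 degree Celsius, 5% CO2, 95% humidity; CellTiter-Glo, 10 min RT; luminescence (ATP).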
% is set by controls: 0 for no effect and ±100 for the full control effect; potency is the fitted concentration of half-maximal effect.

Row | SMILES | activity change, negative = cytotoxicity | outcome | Potency
1 | CC[C@H]1CN(S(C)(=O)=O)CC[C@H]1CC(=O)NCc1cccc2ccccc12 | -26% [at 172 µM] | – | –
2 | CCCCc1cc(C[C@H]2CNCC[C@H]2CC(=O)N2CCC(n3c(=O)[nH]c4ccccc43)CC2)no1 | 3.67% | – | –
3 | Cc1cccc(-c2noc([C@@H]3Cc4nc[nH]c4CN3C(=O)CCC(=O)O)n2)c1 | 2.48% [at 172 µM] | – | –
4 | COc1cccc(-c2cc(C(=O)Nc3cccc(F)c3)c3cnn(C)c3n2)c1 | – | – | 44.7 µM (active)
5 | CN(Cc1ccc(OC(F)(F)F)cc1)Cc1ccc(-c2ccccc2)cc1 | -3.55% | – | –
6 | O=C(N1CCCC(Cc2nc(C3CCOCC3)no2)C1)C1(c2ccccc2)CC1 (stereo not drawn) | -16.5% | – | –
7 | CC(c1cccs1)N(C)Cc1ccncc1 (stereo not drawn) | -4% [at 172 µM] | – | –
8 | COCCS(=O)(=O)c1ncc(CN2CCCCO2)n1Cc1ccccc1 | -24% | – | –
9 | N#Cc1ccc(S(=O)(=O)N2CC(n3cc(C(=O)NCc4ccccc4)nn3)C2)cc1 | – | – | 50.1 µM (active)
10 | COc1ccc(-c2nc3c(c(=O)[nH]2)CCN(C(=O)Cc2ccc(OC)c(Cl)c2)C3)cc1 | 6.92% | – | –
11 | Cn1cnc(S(=O)(=O)N2CCC(c3noc(-c4ccccc4)n3)C2)c1 (stereo not drawn) | -20.7% | – | –
12 | CNC(=O)c1cc(C2CC2)nc2onc(C3CCCN3C(=O)c3ccccc3)c12 (stereo not drawn) | 2.63% | – | –
13 | O=C(c1cccc(N2CCNC2=O)c1)N1CC(=O)N(C2CCCCC2)CC(OCc2ccccc2)C1 (stereo not drawn) | 21.7% | – | –
14 | CC(=O)N1CCC(NC[C@@H]2C=C(C)[C@H](Cc3nc4ccccc4n3C)C[C@H]2C(C)C)CC1 | -23.7% | – | –
15 | COc1ccc(C(=O)NCCC2CCN(C(=O)Nc3cc(F)ccc3F)CC2)cc1 | -7.34% | – | –
16 | Cc1cnc(C2CCC2)n1CC1CCN(C(=O)c2ccncc2)C1 (stereo not drawn) | 0.823% | – | –
17 | Cc1nn(-c2ccccc2)c2c1C(C(C)C)N(C1CCN(C(=O)c3ccc(Cl)nc3)CC1)C2=O (stereo not drawn) | -23.4% | – | –
18 | Cc1nc(N2CCC(NC(=O)c3cnccn3)CC2)cc(C(F)(F)F)n1 | 0.535% | – | –
19 | COc1ccc(-c2nc(CN3CCOC(CN)C3)c(C)o2)c2ccccc12 (stereo not drawn) | – | – | 31.6 µM (active)
20 | COc1ccc2[nH]c(C(=O)N[C@@H]3CN(S(C)(=O)=O)C[C@H]3CN(C)C)cc2c1 | 3.78% | – | –
21 | O=C(Cc1cccc(Cl)c1)N1CCC2(CC1)CN[S+](=O)([O-])c1cccnc1O2 | 4.98% | – | –
22 | COCC(=O)Nc1ccc2c(c1)CN(Cc1ccccc1F)C(=O)C(C)O2 (stereo not drawn) | -28.2% | – | –
23 | CN(Cc1cccnc1)C(=O)CCC[C@@H]1[C@H]2CCCN3CCC[C@@H](CN1C(=O)c1cccnc1)[C@@H]23 | -1.49% | – | –
24 | O=C(NCc1c[nH]c2ncccc12)c1ccccn1 | -22.3% [at 172 µM] | – | –

Row | SMILES | activity change, negative = cytotoxicity | outcome | Potency
25 | O=C1CCN(S(=O)(=O)c2cccc(F)c2)CCCC(C(=O)NCc2ccccc2)CCN1 (stereo not drawn) | -20.4% | – | –
26 | CC(C)C1=NOC2(CCN(C(=O)c3ccccc3F)C2)C1 (stereo not drawn) | – | inactive [at 172 µM] | –
27 | O=C(c1ccccc1Cl)N1CCCN(c2cc(-c3ccc(F)cc3)[nH]n2)CC1 | – | – | 44.7 µM (active)
28 | O=C(c1ccc(F)cc1)N1CCC2(CC1)CC(OCC1CC1)CCO2 (stereo not drawn) | -5.72% | – | –
29 | COC(=O)CNC(=O)C1CCN(Cc2ccccc2-c2ccccc2F)CC1 | 0.145% | – | –
30 | COc1ccc(NC(=O)N2CCC(CC(=O)NCc3ccccc3)C2)cc1OC (stereo not drawn) | -0.0483% | – | –
31 | COc1cccc(-c2cn(C3CCN(C(=O)c4ccc(Cl)cc4)CC3)c(=O)[nH]2)c1 | – | inactive | –
32 | COC(=O)[C@H]1CCCN1C(=O)[C@@H]1C[C@@H](NS(=O)(=O)c2cccs2)CCN1C(=O)COCC(=O)O | 2.93% | – | –
33 | Cc1ccccc1NC(=O)CN1C(=O)NC(c2ccccc2Cl)C2=C1COC2=O (stereo not drawn) | -0.401% | – | –
34 | Cc1cc(C(=O)N2C[C@@H](COCC(N)=O)[C@H](c3ccncc3)C2)c(C)o1 | -13.7% | – | –
35 | O=C(C1CCN(Cc2ccccc2-c2ccccc2F)CC1)N1CCC(c2ccccc2)CC1 | – | – | 25.1 µM (active)
36 | O=C(c1ccc(F)cc1F)N1CCN(c2cc(-c3ccc(Cl)cc3)[nH]n2)CC1 | – | – | 39.8 µM (active)
37 | O=C(O)CN1CCNc2nc(CNc3ccc(F)cc3)n(Cc3ccccc3)c2C1=O | – | inactive [at 172 µM] | –
38 | c1ccc2c(CN3CCC[C@H]3c3nc(-c4ccnc(N5CCOCC5)c4)no3)c[nH]c2c1 | – | – | 89.1 µM (active)
39 | COc1ccc(-c2[nH]ncc2CN2CCCC(C(=O)NCc3ccccc3)CCNC(=O)CC2)cc1 (stereo not drawn) | -3.9% | – | –
40 | COCCc1noc(CC2CCOC3(CCN(C(=O)Nc4ccc5c(c4)OCCO5)CC3)C2)n1 (stereo not drawn) | -16.7% | – | –
41 | CN1CCCN(C[C@@H]2CN(C(=O)c3ccnn3C)C[C@@H]2CO)CC1 | 3.91% | – | –
42 | COc1ccc(C2(C(=O)NCc3cccc(C(F)(F)F)c3)CCOCC2)cc1 | -18.9% | – | –
43 | CNC(=O)[C@@H](Cc1ccccc1)N1CCC[C@H]1C(=O)N1CCC1 | -10.8% [at 172 µM] | – | –
44 | CN(C)C(=O)N1CCN(C(=O)c2cccc(-c3ccccn3)c2)CC1 | -14.7% [at 172 µM] | – | –
45 | Cc1cccc(OCC(=O)N2CCCC(n3cc(-c4noc(C)n4)nn3)C2)c1 (stereo not drawn) | -2.11% | – | –
46 | CC(C)CCN1CCC2(CC1)C(=O)NCN2Cc1ccc(Cl)cc1 | 1.53% | – | –
47 | CC(C)CC(=O)NCC1Cn2cccc2CN1Cc1ccccc1 (stereo not drawn) | -15.5% | – | –
48 | O=C(NCc1ccc(F)c(F)c1)c1ccc2nnc(-c3cccnc3)n2c1 | -3.74% | – | –
